Unmarked numbers belong to inactive results. Calls of active or inactive are those of the source. Calls follow the shape of the dose curve; as a rule, active = well fitted curve in the direction sought with a large enough effect in the repeat runs; inconclusive = weak or mixed curves; inactive = flat fitted curve, though single readings scatter.
Assay: qHTS assay to test for compound auto fluorescence at 590 nm (red) in HEK293 cell free culture (AID 720683)
Conditions: cell-free medium autofluorescence, Ex540/Em590 red; series mostly up to 91.3 µM; fluorescence, % of fluorescent control: at the top concentration
Excerpt: U.S. Tox21 Program National Center for Advancing Translational Sciences [NCATS] NIH Chemical Genomics Center [NCGC] U.S. Environmental Protection Agency [EPA] National Institutes of Environmental Health Sciences [NIEHS] National Toxicology Program [NTP] U.S. Food and Drug Administration [FDA] Tox21 Assay Overview: Compound auto fluorescence often interferes with screening of the compound library against various biological targets and signaling pathways. Some of these compounds may have fluorophoric properties. Such properties may interfere with the assay outputs resulting in false positives and/or negatives. To decrease such complications and ensure the compound activities are relevant in terms of biological response, the Tox21 10K compound library was screened for auto fluorescence. From the fluorophores used as reporter signals in our screening assays, the auto fluorescence equivalencies of compounds against three fluorophores have been evaluated: Triamterene, Fluorescein and Rose Bengal sodium for blue, green and red fluorescence, respectively. The fluorescence intensities were measured using Excitation/Emission wavelengths at 405/460nm, 485/535nm and 540/590nm for blue, green and red labels, respectively. This assay includes the red fluorescence data.
Tox21 Assay Protocol Summary: 5 uL of culture medium (DMEM containing 10% FBS) per well was dispensed into black wall/clear bottom 1536-well plates using a Multidrop Combi Dispenser (ThermoFisher Scientific, Waltham, MA). After 23 nL compound or DMSO vehicle was transferred into assay plate by a pintool work station (Kalypsys, San Diego, CA), fluorescence intensities in the assay plates were measured by an Envision (PerkinElmer, Shelton, CT) plate reader using three labels for measuring blue, green and red fluorescence at […] 460, 535 and 590nm respectively.
% is scaled to controls: 0 for no effect and ±100 for the full control effect.

Row | Structure (SMILES) | fluorescence, % of fluorescent control | outcome
1 | COC(=O)Nc1nc2ccc(C(=O)c3cccs3)cc2[nH]1 | -0.0759% [at 46 µM] | 
2 | CN1C(=O)CC(C)(c2ccccc2)C1=O (stereo not given) | 0.0282% [at 46 µM] | 
3 | C=CC(=O)NCOCC(C)C | -0.378% | 
4 | CC1(C)C(=O)N(Br)C(=O)N1Cl | -0.555% | 
5 | C[C@]12CCC(=O)C=C1C=C[C@@H]1[C@@H]2CC[C@@]2(C)[C@H]1CC[C@@]21CCC(=O)O1 | 0.32% [at 46 µM] | 
6 | CC1=CC(O)CC(C)(C)C1 (stereo not given) | -0.289% | 
7 | CCOc1cc(N)c(Cl)cc1C(=O)NCC1CN(Cc2ccc(F)cc2)CCO1 (stereo not given) | 0.112% [at 46 µM] | 
8 | O=C(CS)OCCOC(=O)CS | 0.0008% | 
9 | Fc1c(F)c(F)c(Br)c(F)c1F | -0.336% | 
10 | Cc1cnc(C)c(C)n1 | -0.0006% [at 95.7 µM] | 
11 | CC(COc1ccc(C(C)(C)C)cc1)OS(=O)OCCCl (stereo not given) | 0.0274% | 
12 | CO[C@@]12[C@H](COC(N)=O)C3=C(C(=O)C(C)=C(N)C3=O)N1C[C@@H]1N[C@@H]12 | -0.0032% [at 46 µM] | 
13 | CCCOC(=O)c1ccc(C(=O)OCCC)nc1 | 0.041% | 
14 | C/C=C(\C)C(=O)OCCC(C)CCC=C(C)C (stereo not given) | -0.0512% | 
15 | CCC(C)(C)C1CCC(O)CC1 (stereo not given) | -0.147% | 
16 | CCCCCCCC/C=C\CCCCCCCC(=O)OC | 0.306% | 
17 | CCCOCCOCCO | -0.344% | 
18 | CCCCCCCC/C=C\CCCCCCCC(=O)OC(CO)CO | -0.107% | 
19 | Cc1ccnc2ccccc12 | -0.193% | 
20 | CC(Cl)C(Cl)Cl (stereo not given) | 0.0017% | 

Row | Structure (SMILES) | fluorescence, % of fluorescent control | outcome
21 | CCCCN(CCCC)CCCOC(=O)c1ccc(N)cc1 | 0.0804% [at 18.6 µM] | 
22 | CC1CC(=O)NN=C1c1ccc(NCC(C)(C)NCC(O)COc2cc(Cl)ccc2C#N)cc1 (stereo not given) | -0.553% [at 46 µM] | 
23 | Cc1cc(C(=C2C=CC(=Nc3ccc(S(=O)(=O)O)cc3S(=O)(=O)O)C=C2)c2ccc(Nc3ccc(S(=O)(=O)O)cc3)cc2)ccc1N | 0.0662% | 
24 | CCC(C)=O | -0.358% | 
25 | CC(=O)OCC(=O)[C@H]1CC[C@H]2[C@@H]3CCC4=CC(=O)CC[C@]4(C)[C@H]3CC[C@]12C | 0.161% [at 46 µM] | 
26 | CCNC(=O)N1CCN(CCCC(c2ccc(F)cc2)c2ccc(F)cc2)CC1 | -0.0319% [at 46 µM] | 
27 | CC(=O)OCC(=O)[C@@]12OC(C)(C)O[C@@H]1C[C@H]1[C@@H]3C[C@H](F)C4=CC(=O)C=C[C@]4(C)[C@@]3(F)[C@@H](O)C[C@@]12C | 0.389% [at 18.6 µM] | 
28 | CC1CC(O)CC(C)(C)C1 (stereo not given) |  | inactive
29 | CC(C)C(OC(=O)c1ccccc1)C(C)(C)COC(=O)c1ccccc1 (stereo not given) | -0.0275% | 
30 | CCCCCCCCCCCCCCCCBr | 0.0252% [at 18.6 µM] | 
31 | CCc1cccc(N(C)C(N)=Nc2cccc3ccccc23)c1 | -0.907% [at 46 µM] | 
32 | CO/N=C1\CN(c2nc3c(cc2F)c(=O)c(C(=O)O)cn3C2CC2)CC1CN (stereo not given) | -0.0203% [at 46 µM] | 
33 | Cc1cc(O)c2c(O)c3c(O)cccc3cc2c1 | -0.269% [at 46 µM] | 
34 | CCCCCCCCCCCC[N+](C)(C)CC(=O)[O-] | -0.0492% | 
35 | Cc1oncc1C(=O)Nc1ccc(C(F)(F)F)cc1 |  | inactive
36 | C[C@@H]1C[C@H]2[C@@H]3CCC4=CC(=O)C=C[C@]4(C)[C@@]3(F)[C@@H](O)C[C@]2(C)[C@H]1C(=O)CO | -0.0624% [at 46 µM] | 
37 | NC(=O)N(O)[C@@H]1COc2cc(OCc3ccccc3)ccc21 | -0.0442% | 
38 | Cc1oc(C)c(C(=O)Nc2ccccc2)c1C | 0.0308% | 
39 | CCN(CC)CCNC(=O)c1ccc(NC(C)=O)cc1 | -0.433% [at 46 µM] | 
40 | Cc1ccc(S)cc1 | 0.0308% | 

From PubChem BioAssay (Tox21)
